Measurements reported in ChEMBL document CHEMBL1201862, “PubChem BioAssay data set” (2004).
Out of some 400,000 compounds screened, about 2,100 (0.53%) were called active. Roughly 14% stayed inconclusive and do not appear here. No rule for the calls is given here. Many of the other results were omitted from the sample, so actives are more common in it than they were.

Each molecule was assayed against Ataxin-2 (Homo sapiens) (UniProt Q99700) (assay: qHTS for Inhibitors of ATXN expression.).
Chain of Ataxin-2 (Homo sapiens) (Q99700 whole entry): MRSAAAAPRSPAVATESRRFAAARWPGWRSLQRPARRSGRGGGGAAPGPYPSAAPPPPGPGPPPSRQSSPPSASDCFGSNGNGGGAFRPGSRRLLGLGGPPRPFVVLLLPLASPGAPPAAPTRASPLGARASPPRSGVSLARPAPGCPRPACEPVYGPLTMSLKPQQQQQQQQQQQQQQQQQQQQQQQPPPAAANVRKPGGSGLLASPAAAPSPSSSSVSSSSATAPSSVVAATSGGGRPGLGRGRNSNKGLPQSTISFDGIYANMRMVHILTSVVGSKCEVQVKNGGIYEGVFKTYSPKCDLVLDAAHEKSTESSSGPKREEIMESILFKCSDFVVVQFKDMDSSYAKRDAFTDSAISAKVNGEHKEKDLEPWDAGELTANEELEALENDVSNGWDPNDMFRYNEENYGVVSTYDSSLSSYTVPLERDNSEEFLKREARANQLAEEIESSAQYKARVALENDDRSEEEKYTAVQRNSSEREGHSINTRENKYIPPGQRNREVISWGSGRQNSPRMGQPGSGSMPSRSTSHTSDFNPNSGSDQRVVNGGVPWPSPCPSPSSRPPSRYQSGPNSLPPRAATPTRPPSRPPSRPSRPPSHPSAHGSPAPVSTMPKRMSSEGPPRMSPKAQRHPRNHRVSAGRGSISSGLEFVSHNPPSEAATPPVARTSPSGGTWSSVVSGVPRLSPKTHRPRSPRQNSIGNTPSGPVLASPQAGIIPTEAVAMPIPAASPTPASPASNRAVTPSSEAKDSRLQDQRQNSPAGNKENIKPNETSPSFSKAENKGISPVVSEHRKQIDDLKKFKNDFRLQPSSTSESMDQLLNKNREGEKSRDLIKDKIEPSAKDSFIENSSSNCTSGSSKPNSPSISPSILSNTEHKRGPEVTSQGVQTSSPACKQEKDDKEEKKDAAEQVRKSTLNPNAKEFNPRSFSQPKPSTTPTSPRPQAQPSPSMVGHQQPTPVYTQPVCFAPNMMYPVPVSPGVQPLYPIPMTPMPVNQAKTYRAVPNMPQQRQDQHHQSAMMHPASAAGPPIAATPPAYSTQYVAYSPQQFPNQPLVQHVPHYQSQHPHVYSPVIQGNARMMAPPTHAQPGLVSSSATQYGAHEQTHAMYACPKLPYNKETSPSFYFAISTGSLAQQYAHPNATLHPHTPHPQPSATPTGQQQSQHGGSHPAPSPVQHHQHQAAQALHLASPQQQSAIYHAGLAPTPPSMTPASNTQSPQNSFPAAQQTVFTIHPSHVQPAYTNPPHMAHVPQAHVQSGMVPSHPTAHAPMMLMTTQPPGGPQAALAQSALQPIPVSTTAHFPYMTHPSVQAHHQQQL
Assay type: functional
For `O=C(Nc1ccccc1)Nc1ccc2ncoc2c1`, the Potency was “inactive”. `CC1CN(c2ccc([N+](=O)[O-])c(NCCOc3ccc(Cl)cc3)c2)CC(C)N1` (stereo unspecified) was tested, and the Potency was “inactive”. In the case of `COc1ccc(/C=N/n2c(S)nnc2COc2ccccc2)cc1OC`, the Potency is reported as “inactive”. In the case of `Nc1ccc2nn(-c3ccccc3)nc2c1`, the Potency is reported as “inactive”. For `C=CC[C@@H](CC(=O)NCCO)C(=O)N[C@H](COC(=O)[C@@H](CC=C)Cc1ccc(F)cc1)Cc1c[nH]c2ccccc12`, the Potency was 35.5 µM (active). `COc1ccc2c(Sc3ccc(Cl)cc3)c(C(=O)NCCCN3CCCCC3)[nH]c2c1` was tested, and the Potency was 39.8 µM (active). In the case of `Cc1ccc(O)c(NN=C2C(=O)CC(C)(C)CC2=O)c1`, the Potency is reported as 20 µM (active). With `COc1cc(/C=C2/SC(=S)N(c3c(C)n(C)n(-c4ccccc4)c3=O)C2=O)ccc1O` the Potency was 31.6 µM (active). For `Cc1ccccc1CN(C)C1CCN(C)CC1`, the Potency was “inactive”. For `c1ccc(-c2cn3c(n2)CCc2ccc4cccnc4c2-3)cc1`, the Potency was 39.8 µM (active). For `O=c1cc(-c2ccccc2)c2ccc(O)cc2o1`, the Potency was “inactive”. `O=C1c2cccc3c(O)ccc(c23)C(=O)N1c1ccc(Cl)cc1` was tested, and the Potency was “inactive”. With `Cc1ccc(S(=O)(=O)c2c(N)n(-c3ccccc3)c3nc4ccccc4nc23)cc1` the Potency was “inactive”. With `CN1/C(=C/C(=O)c2nc(S(C)(=O)=O)ncc2Cl)C(C)(C)c2ccccc21` the Potency was 31.6 µM (active). For `COc1ccc(-c2cc(C(F)(F)F)n3ncc(C(=O)N4CCc5ccccc5C4)c3n2)cc1`, the Potency was “inactive”. In the case of `CC(=O)C1=NN(c2ccccc2)C(c2ccc3c(c2)OCO3)N1c1ccccc1` (stereo unspecified), the Potency is reported as “inactive”. With `CCOC(=O)CNc1c(-c2ccc(F)cc2)nc2cnccn12` the Potency was “inactive”. With `N#Cc1ccc(/C=C\c2[nH]ccc3c4ccccc4nc2-3)cc1` the Potency was “inactive”. `Cc1ccccc1NC(=O)CN1C(=O)S/C(=C\c2ccc(-c3cccc(C(=O)O)c3C)o2)C1=O` was tested, and the Potency was “inactive”. `COc1ccc(OC)c(/C=N/NC(=O)CNC(=O)c2ccc(S(=O)(=O)N3CCOCC3)cc2)c1` was tested, and the Potency was “inactive”. `COc1ccccc1Nc1nn2c(=O)c3ccc(C(=O)NCCC4=CCCCC4)cc3nc2s1` was tested, and the Potency was 6.31 µM (active). In the case of `COc1c(OC)c2nc(O)cc3c4ccccc4n(c1=O)c23`, the Potency is reported as “inactive”. `O=C(CNC(=O)OCc1ccccc1)Oc1cc2oc(=O)cc(-c3ccccc3)c2cc1Cl` was tested, and the Potency was “inactive”. In the case of `CC(C)n1/c(=N/C(=O)c2ccco2)c(C#N)cc2c(=O)n3ccccc3cc21`, the Potency is reported as “inactive”. For `CO/N=C(\Cn1ncc(N2CCOCC2)c(Br)c1=O)c1ccc(Cl)cc1`, the Potency was “inactive”. For `COc1ccc(-c2cc(=O)oc3c(O)c(O)ccc23)cc1`, the Potency was “inactive”. With `O=C(O)c1cccc(Nc2nc(-c3cc4ccccc4oc3=O)cs2)c1` the Potency was “inactive”. `Cc1c(CN2CCCC(C(=O)Nc3cccc(-n4cccn4)c3)C2)cnn1C` (stereo unspecified) was tested, and the Potency was “inactive”. For `Fc1ccc(-n2c(-c3cccs3)nc3nc4ccccc4nc32)cc1`, the Potency was “inactive”. With `COc1ccc(COc2ncnc3ccc(Br)cc23)cc1F` the Potency was “inactive”. With `NC(=O)C[n+]1ccc(C=NO)cc1` the Potency was “inactive”. `Cc1csc(N=C(S)Nc2cccc(Cl)c2)n1` was tested, and the Potency was 25.1 µM (active). With `O=C(Cc1ccc(Cl)cc1)NCCc1ccc(F)cc1` the Potency was “inactive”. With `O=C(NN=C1CCCC1)NC1CCCCC1` the Potency was “inactive”. With `Cc1cc(-c2nnc(S)n2/N=C/C(Br)=C/c2ccccc2)[nH]n1` the Potency was 14.1 µM (active). With `COc1ccc(Br)cc1/C=C/C(=O)NC(=S)Nc1ccc(Cl)c(C(=O)O)c1` the Potency was “inactive”. In the case of `CCc1cc2c(CN3CCN(CC)CC3)cc(=O)oc2cc1O`, the Potency is reported as “inactive”. For `Nc1ccccc1-n1nc2ccc3ccccc3c2n1`, the Potency was “inactive”. For `O=[N+]([O-])c1ccc(N(c2ccccc2)c2ccccc2)cc1`, the Potency was “inactive”. With `O=c1c2ccccc2[nH]c2ccccc12` the Potency was “inactive”. For `Cn1c(N)nc2nc(CCc3ccccc3)c(O)nc2c1=O`, the Potency was “inactive”. For `NC(COCc1ccccc1)c1csc(NC(=O)Nc2cccc(C(F)(F)F)c2)n1` (stereo unspecified), the Potency was 39.8 µM (active). `Cc1csc(NC(=O)c2c(-c3ccccc3)noc2C)n1` was tested, and the Potency was “inactive”. In the case of `COCc1cc(C)nc2sc(C(=O)Nc3ccccc3OC)c(N)c12`, the Potency is reported as “inactive”. In the case of `CCCN(CCC)C(=O)CSc1c2c(nc3ccc(Cl)cc13)CCCC2`, the Potency is reported as 39.8 µM (active). With `Cc1cc(C)c(C(=O)Nc2ccccc2)c(CC(C)(C)C(=O)O)c1` the Potency was “inactive”. In the case of `CCN(C(=O)COC(=O)/C=C/c1ccc2c(c1)OCO2)c1c(N)n(Cc2ccccc2)c(=O)[nH]c1=O`, the Potency is reported as “inactive”. For `COc1ccccc1[C@H]1C(c2ccc(F)cc2)=NN(c2ccccc2)[C@@H]1CO`, the Potency was “inactive”. With `COCCCn1c(=N)c(C(=O)NCC2CCCO2)cc2c(=O)n3ccccc3nc21` (stereo unspecified) the Potency was “inactive”. For `CN(C)C(CN=C(S)Nc1cccc(Cl)c1)c1cccnc1` (stereo unspecified), the Potency was “inactive”. In the case of `N#C/C(=C\c1cccnc1)c1nc2ccccc2[nH]1`, the Potency is reported as “inactive”. For `CC1(C(=O)NNC(=O)c2ccc(=O)oc2)CC1Br` (stereo unspecified), the Potency was “inactive”. For `CCc1ccc2oc(-c3ccc(OC)cc3)cc(=Nc3cccc(C(=O)O)c3)c2c1`, the Potency was “inactive”. In the case of `OC(CN1C2=NCCCN2c2ccccc21)c1ccc2c(c1)OCO2` (stereo unspecified), the Potency is reported as “inactive”. With `COc1ccc(CCN2C(=O)CS/C2=N/NC(=O)c2ccccc2F)cc1OC` the Potency was “inactive”. In the case of `COc1ccccc1N=C(NS(=O)(=O)c1ccc(C)cc1)c1ccccc1`, the Potency is reported as “inactive”. For `COc1ccc(C(=O)C(CCCCC(CN(C)C)C(=O)c2ccc(OC)cc2)CN(C)C)cc1` (stereo unspecified), the Potency was 31.6 µM (active). With `Cc1ccc(/C=C/C(=O)c2ccc(N3CCOCC3)cc2)s1` the Potency was “inactive”. With `CC(=O)n1cc(N(C(=O)CCl)c2ccccc2)c2ccccc21` the Potency was 22.4 µM (active). With `Cc1cccc(NC(=O)c2[nH]cnc2C(=O)NCCCCCNC(=O)OC(C)(C)C)c1` the Potency was 20 µM (active). In the case of `Cc1ccc(Nc2nc(-c3ccc(O)cc3O)cs2)nc1`, the Potency is reported as 44.7 µM (active). In the case of `CCOc1cc(CNc2ccc(O)cc2)cc(Br)c1OCc1ccccc1`, the Potency is reported as 20 µM (active). With `Cc1ccccc1N1C(=O)C(Cc2ccc(F)cc2)S/C1=C(\C#N)C(N)=O` (stereo unspecified) the Potency was “inactive”. With `CCC(C)N1CCC2(CC1)N=c1c3c(O)c4c(O)c(C)c5c(c4c1=N2)C(=O)[C@@](C)(OC=C[C@H](OC)[C@@H](C)[C@@H](OC(C)=O)[C@H](C)[C@H](O)[C@H](C)[C@@H](O)[C@@H](C)C=CC=C(C)C(=O)N3)O5` (stereo partly specified) the Potency was 22.4 µM (active). `CCOC(=O)c1c(N=C(S)N2CCOCC2)sc(C)c1C` was tested, and the Potency was “inactive”. In the case of `CCOc1ccc2nc(N3C(=O)CNC3=S)sc2c1`, the Potency is reported as 39.8 µM (active).
